# From paper PMC7862700, “An all-to-all approach to the identification of sequence-specific readers for epigenetic DNA modifications on cytosine”
# Legend:
# Experiment in all cases: DAPPL (digital affinity profiling via proximity ligation, sequencing); 10 mM Tris-HCl pH 7.5, 50 mM NaCl, 1 mM DTT, 4% glycerol, room temperature, 30 min; GST-TFs on glutathione beads, 16-mer random dsDNA library, 0.1% formaldehyde crosslink after washing; high values mean tight binding
# Details in all cases: protein: recombinant; tags: N-terminal GST; dsDNA, one strand shown
# ERF = molecular target: T1, ERF (Homo sapiens, UniProt P50548 1-548)
# T1 sequence: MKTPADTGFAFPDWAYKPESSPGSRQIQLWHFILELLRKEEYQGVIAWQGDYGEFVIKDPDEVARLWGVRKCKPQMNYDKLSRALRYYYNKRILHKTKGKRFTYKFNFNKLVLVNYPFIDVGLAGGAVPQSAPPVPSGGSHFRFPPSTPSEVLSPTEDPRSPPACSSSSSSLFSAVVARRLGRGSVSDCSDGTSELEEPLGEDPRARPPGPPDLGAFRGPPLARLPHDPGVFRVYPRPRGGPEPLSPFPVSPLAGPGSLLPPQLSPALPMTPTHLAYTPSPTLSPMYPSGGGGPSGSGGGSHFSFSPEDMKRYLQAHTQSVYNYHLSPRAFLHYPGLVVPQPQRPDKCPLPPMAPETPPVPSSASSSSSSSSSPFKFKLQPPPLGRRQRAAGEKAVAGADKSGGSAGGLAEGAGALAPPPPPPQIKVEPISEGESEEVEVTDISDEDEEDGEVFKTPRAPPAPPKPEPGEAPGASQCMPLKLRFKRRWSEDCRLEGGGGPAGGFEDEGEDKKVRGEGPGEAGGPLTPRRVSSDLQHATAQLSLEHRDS
# Method in brief: (§1)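 Binding signal is given per hexamer as its read frequency for a factor divided by its frequency in the tag-only sample. GST-fused human transcription factors were expressed in yeast, captured on glutathione beads, barcoded with DNA and pooled with that sample, then incubated with 200 nmole of a 16-mer random double-stranded DNA library in Tris/NaCl/DTT/glycerol buffer for 30 min at room temperature. The pools were then washed, crosslinked, proximity-ligated, amplified by PCR and sequenced on an Illumina NextSeq500.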
# ETV3L = molecular target: T2, ETV3L (Homo sapiens, UniProt Q6ZN32 1-361)
# T2 sequence: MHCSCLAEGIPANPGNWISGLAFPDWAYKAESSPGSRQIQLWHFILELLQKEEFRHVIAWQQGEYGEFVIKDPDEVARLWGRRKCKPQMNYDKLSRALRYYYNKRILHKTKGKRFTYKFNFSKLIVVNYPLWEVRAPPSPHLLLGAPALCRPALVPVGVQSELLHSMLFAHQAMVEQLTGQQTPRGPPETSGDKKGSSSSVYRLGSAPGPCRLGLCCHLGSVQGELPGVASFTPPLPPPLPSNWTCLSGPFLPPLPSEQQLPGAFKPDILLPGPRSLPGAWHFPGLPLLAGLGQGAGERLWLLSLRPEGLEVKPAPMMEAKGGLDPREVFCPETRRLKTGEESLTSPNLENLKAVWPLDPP
# Method in brief: as §1
# ETS2 = molecular target: T3, ETS2 (Homo sapiens, UniProt P15036 1-469)
# T3 sequence: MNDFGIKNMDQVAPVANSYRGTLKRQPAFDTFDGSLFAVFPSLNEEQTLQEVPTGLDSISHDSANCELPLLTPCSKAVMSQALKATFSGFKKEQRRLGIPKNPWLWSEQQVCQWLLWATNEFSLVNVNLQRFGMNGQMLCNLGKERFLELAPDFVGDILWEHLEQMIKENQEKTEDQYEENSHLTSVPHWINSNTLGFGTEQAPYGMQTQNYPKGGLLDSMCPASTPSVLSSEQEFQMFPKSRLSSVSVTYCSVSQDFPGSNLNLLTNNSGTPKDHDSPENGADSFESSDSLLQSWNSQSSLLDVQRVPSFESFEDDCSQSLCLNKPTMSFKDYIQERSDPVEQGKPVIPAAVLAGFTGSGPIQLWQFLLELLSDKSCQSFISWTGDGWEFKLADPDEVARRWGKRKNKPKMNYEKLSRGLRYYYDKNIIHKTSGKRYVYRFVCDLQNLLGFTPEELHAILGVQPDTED
# Method in brief: as §1
# SPDEF = molecular target: T4, SPDEF (Homo sapiens, UniProt O95238 1-335)
# T4 sequence: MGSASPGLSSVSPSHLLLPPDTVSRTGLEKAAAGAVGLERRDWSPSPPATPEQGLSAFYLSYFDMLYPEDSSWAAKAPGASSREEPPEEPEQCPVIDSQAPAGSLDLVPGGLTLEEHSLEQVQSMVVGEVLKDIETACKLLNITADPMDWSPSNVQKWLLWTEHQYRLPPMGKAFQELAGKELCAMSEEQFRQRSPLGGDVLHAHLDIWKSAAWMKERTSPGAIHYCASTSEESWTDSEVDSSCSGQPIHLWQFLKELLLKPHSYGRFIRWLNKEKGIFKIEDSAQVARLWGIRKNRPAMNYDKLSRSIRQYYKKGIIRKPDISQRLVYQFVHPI
# Method in brief: as §1
# ETV7 = molecular target: T5, ETV7 (Homo sapiens, UniProt Q9Y603 1-341)
# T5 sequence: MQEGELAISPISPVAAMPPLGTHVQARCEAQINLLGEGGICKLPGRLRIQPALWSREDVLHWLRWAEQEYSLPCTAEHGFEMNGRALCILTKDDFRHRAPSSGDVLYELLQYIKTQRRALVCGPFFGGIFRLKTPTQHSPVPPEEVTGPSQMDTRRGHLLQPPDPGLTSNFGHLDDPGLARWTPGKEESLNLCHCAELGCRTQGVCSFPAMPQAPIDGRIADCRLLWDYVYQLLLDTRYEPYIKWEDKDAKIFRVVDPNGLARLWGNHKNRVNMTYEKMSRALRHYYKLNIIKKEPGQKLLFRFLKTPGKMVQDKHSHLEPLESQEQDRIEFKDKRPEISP
# Method in brief: as §1
# ELF5 = molecular target: T6, ELF5 (Homo sapiens, UniProt Q9UKW6-2 1-255)
# T6 sequence: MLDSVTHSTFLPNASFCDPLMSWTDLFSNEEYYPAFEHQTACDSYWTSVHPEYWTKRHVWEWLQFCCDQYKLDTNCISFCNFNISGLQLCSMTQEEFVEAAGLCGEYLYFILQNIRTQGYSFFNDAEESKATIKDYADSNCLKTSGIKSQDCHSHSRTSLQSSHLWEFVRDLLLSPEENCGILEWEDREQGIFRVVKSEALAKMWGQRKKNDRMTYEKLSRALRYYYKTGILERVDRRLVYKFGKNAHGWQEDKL
# Method in brief: as §1
# ETV3 = molecular target: T7, ETV3 (Homo sapiens, UniProt P41162-2 1-143)
# T7 sequence: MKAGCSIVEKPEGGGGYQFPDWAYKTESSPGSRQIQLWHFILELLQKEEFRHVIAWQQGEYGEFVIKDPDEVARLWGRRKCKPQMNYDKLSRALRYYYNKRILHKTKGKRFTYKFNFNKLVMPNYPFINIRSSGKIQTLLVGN
# Method in brief: as §1
# ETV6 = ETV6 (Homo sapiens, UniProt P41212 1-452)
# Chain of ETV6 (P41212 whole entry): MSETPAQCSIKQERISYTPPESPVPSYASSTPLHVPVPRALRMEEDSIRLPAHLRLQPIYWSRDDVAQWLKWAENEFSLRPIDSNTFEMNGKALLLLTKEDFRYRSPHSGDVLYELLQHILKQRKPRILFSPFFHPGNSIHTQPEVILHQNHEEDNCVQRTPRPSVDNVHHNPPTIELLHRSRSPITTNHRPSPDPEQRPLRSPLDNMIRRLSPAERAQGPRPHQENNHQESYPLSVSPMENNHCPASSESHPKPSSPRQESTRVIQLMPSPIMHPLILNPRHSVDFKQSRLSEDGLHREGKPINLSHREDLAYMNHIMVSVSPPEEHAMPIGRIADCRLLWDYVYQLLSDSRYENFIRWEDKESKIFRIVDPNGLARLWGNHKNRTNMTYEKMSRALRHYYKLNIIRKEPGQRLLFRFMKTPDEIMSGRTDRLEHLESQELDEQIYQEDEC
# Method in brief: as §1
Sequence,binding signal (ERF),binding signal (ETV3L),binding signal (ETS2),binding signal (SPDEF),binding signal (ETV7),binding signal (ELF5),binding signal (ETV3),binding signal (ETV6)
ACCCAC,"1.2 fold enrichment (6-mer frequency, TF over GST control)","1.02 fold enrichment (6-mer frequency, TF over GST control)","1.15 fold enrichment (6-mer frequency, TF over GST control)","1.21 fold enrichment (6-mer frequency, TF over GST control)","1.18 fold enrichment (6-mer frequency, TF over GST control)","1.19 fold enrichment (6-mer frequency, TF over GST control)","1.13 fold enrichment (6-mer frequency, TF over GST control)","1.2 fold enrichment (6-mer frequency, TF over GST control)"
TATACT,"1.3 fold enrichment (6-mer frequency, TF over GST control)","1.29 fold enrichment (6-mer frequency, TF over GST control)","1.38 fold enrichment (6-mer frequency, TF over GST control)","1.52 fold enrichment (6-mer frequency, TF over GST control)","1.31 fold enrichment (6-mer frequency, TF over GST control)","1.34 fold enrichment (6-mer frequency, TF over GST control)","1.34 fold enrichment (6-mer frequency, TF over GST control)","1.45 fold enrichment (6-mer frequency, TF over GST control)"
TGAAAA,"1.04 fold enrichment (6-mer frequency, TF over GST control)","1.07 fold enrichment (6-mer frequency, TF over GST control)","1.11 fold enrichment (6-mer frequency, TF over GST control)","1.01 fold enrichment (6-mer frequency, TF over GST control)","1.07 fold enrichment (6-mer frequency, TF over GST control)","1.06 fold enrichment (6-mer frequency, TF over GST control)",–,–
TGGTAT,"1.34 fold enrichment (6-mer frequency, TF over GST control)","1.37 fold enrichment (6-mer frequency, TF over GST control)","1.33 fold enrichment (6-mer frequency, TF over GST control)","1.42 fold enrichment (6-mer frequency, TF over GST control)","1.35 fold enrichment (6-mer frequency, TF over GST control)","1.37 fold enrichment (6-mer frequency, TF over GST control)","1.28 fold enrichment (6-mer frequency, TF over GST control)","1.31 fold enrichment (6-mer frequency, TF over GST control)"
TACTAG,"1.07 fold enrichment (6-mer frequency, TF over GST control)","1.04 fold enrichment (6-mer frequency, TF over GST control)","1 fold enrichment (6-mer frequency, TF over GST control)","1.01 fold enrichment (6-mer frequency, TF over GST control)","1 fold enrichment (6-mer frequency, TF over GST control)",–,–,–
AAACTT,"1.36 fold enrichment (6-mer frequency, TF over GST control)","1.24 fold enrichment (6-mer frequency, TF over GST control)","1.32 fold enrichment (6-mer frequency, TF over GST control)","1.1 fold enrichment (6-mer frequency, TF over GST control)","1.22 fold enrichment (6-mer frequency, TF over GST control)","1.43 fold enrichment (6-mer frequency, TF over GST control)","1.34 fold enrichment (6-mer frequency, TF over GST control)","1.29 fold enrichment (6-mer frequency, TF over GST control)"
CTTGAC,"1.16 fold enrichment (6-mer frequency, TF over GST control)","1.17 fold enrichment (6-mer frequency, TF over GST control)","1.12 fold enrichment (6-mer frequency, TF over GST control)","1.13 fold enrichment (6-mer frequency, TF over GST control)","1.2 fold enrichment (6-mer frequency, TF over GST control)","1.21 fold enrichment (6-mer frequency, TF over GST control)","1.22 fold enrichment (6-mer frequency, TF over GST control)","1.23 fold enrichment (6-mer frequency, TF over GST control)"
TTAAGT,"1.12 fold enrichment (6-mer frequency, TF over GST control)","1.15 fold enrichment (6-mer frequency, TF over GST control)","1.16 fold enrichment (6-mer frequency, TF over GST control)","1.31 fold enrichment (6-mer frequency, TF over GST control)","1.19 fold enrichment (6-mer frequency, TF over GST control)","1.12 fold enrichment (6-mer frequency, TF over GST control)","1.12 fold enrichment (6-mer frequency, TF over GST control)","1.19 fold enrichment (6-mer frequency, TF over GST control)"
AAGAAG,"1.01 fold enrichment (6-mer frequency, TF over GST control)","1.04 fold enrichment (6-mer frequency, TF over GST control)","1.04 fold enrichment (6-mer frequency, TF over GST control)","1.01 fold enrichment (6-mer frequency, TF over GST control)","1.16 fold enrichment (6-mer frequency, TF over GST control)","1.12 fold enrichment (6-mer frequency, TF over GST control)","1.05 fold enrichment (6-mer frequency, TF over GST control)","1.16 fold enrichment (6-mer frequency, TF over GST control)"
AGTACA,"1.06 fold enrichment (6-mer frequency, TF over GST control)","1.09 fold enrichment (6-mer frequency, TF over GST control)","1.16 fold enrichment (6-mer frequency, TF over GST control)","1.31 fold enrichment (6-mer frequency, TF over GST control)","1.21 fold enrichment (6-mer frequency, TF over GST control)","1.17 fold enrichment (6-mer frequency, TF over GST control)","1.2 fold enrichment (6-mer frequency, TF over GST control)","1.24 fold enrichment (6-mer frequency, TF over GST control)"
CTATGT,"1.08 fold enrichment (6-mer frequency, TF over GST control)","1.06 fold enrichment (6-mer frequency, TF over GST control)","1.16 fold enrichment (6-mer frequency, TF over GST control)","1.12 fold enrichment (6-mer frequency, TF over GST control)","1.3 fold enrichment (6-mer frequency, TF over GST control)","1.1 fold enrichment (6-mer frequency, TF over GST control)","1.15 fold enrichment (6-mer frequency, TF over GST control)",–
CCCTTT,"1.42 fold enrichment (6-mer frequency, TF over GST control)","1.51 fold enrichment (6-mer frequency, TF over GST control)","1.37 fold enrichment (6-mer frequency, TF over GST control)","1.51 fold enrichment (6-mer frequency, TF over GST control)","1.34 fold enrichment (6-mer frequency, TF over GST control)","1.52 fold enrichment (6-mer frequency, TF over GST control)","1.36 fold enrichment (6-mer frequency, TF over GST control)","1.4 fold enrichment (6-mer frequency, TF over GST control)"
TCGCAC,"1.06 fold enrichment (6-mer frequency, TF over GST control)","1.06 fold enrichment (6-mer frequency, TF over GST control)","1.04 fold enrichment (6-mer frequency, TF over GST control)","1.05 fold enrichment (6-mer frequency, TF over GST control)","1.03 fold enrichment (6-mer frequency, TF over GST control)","1.06 fold enrichment (6-mer frequency, TF over GST control)","1.07 fold enrichment (6-mer frequency, TF over GST control)",–
CTGTCC,"1.28 fold enrichment (6-mer frequency, TF over GST control)","1.13 fold enrichment (6-mer frequency, TF over GST control)","1.33 fold enrichment (6-mer frequency, TF over GST control)","1.27 fold enrichment (6-mer frequency, TF over GST control)","1.28 fold enrichment (6-mer frequency, TF over GST control)","1.3 fold enrichment (6-mer frequency, TF over GST control)","1.14 fold enrichment (6-mer frequency, TF over GST control)","1.26 fold enrichment (6-mer frequency, TF over GST control)"
CGATAG,"1.17 fold enrichment (6-mer frequency, TF over GST control)","1.07 fold enrichment (6-mer frequency, TF over GST control)","1.07 fold enrichment (6-mer frequency, TF over GST control)","1.03 fold enrichment (6-mer frequency, TF over GST control)","1.15 fold enrichment (6-mer frequency, TF over GST control)","1.02 fold enrichment (6-mer frequency, TF over GST control)","1.17 fold enrichment (6-mer frequency, TF over GST control)","1.11 fold enrichment (6-mer frequency, TF over GST control)"
TCTATG,"1.07 fold enrichment (6-mer frequency, TF over GST control)","1.08 fold enrichment (6-mer frequency, TF over GST control)","1.08 fold enrichment (6-mer frequency, TF over GST control)","1.05 fold enrichment (6-mer frequency, TF over GST control)","1.25 fold enrichment (6-mer frequency, TF over GST control)","1.07 fold enrichment (6-mer frequency, TF over GST control)","1.18 fold enrichment (6-mer frequency, TF over GST control)",–
